According to PubChem BioAssay AID1159580 (chemical genetic matrix, 2015):
Values joined by “and” are separate entries in the source; they are usually repeats but may differ in a detail not shown here. Equal entries are not always repeated. Among all 5,500 compounds or so, about 2,000 (36%) were called active. About 18% were inconclusive and are not listed. Rule as the data show it: active = normalized growth mostly below about 0.91 (no sharp cut-off); inconclusive = no clear call, values can overlap the other calls; inactive = mostly above about 0.92. The list shows a part of the results.

Experiment: chemical genetic growth profiling, strain panel (AID 1159580);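 also: tested at 20 µM; growth read once vehicle control cultures reached saturation at 30 °C; 1 = growth at the plate median or of vehicle wells; lower values mean less growth of the strain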
Details: S. cerevisiae deletion strains, growth OD

Measured: normalized growth

N#Cc1ccc2c(c1)N(CCCN1CCC(O)CC1)c1ccccc1S2
active: locus YDR392W, strain spt3, stronger effect = lower value 0.72
inactive: locus YAL013W, strain DEP1, stronger effect = lower value 1 | locus YAL021C, strain ccr4, stronger effect = lower value 1.01 | locus YAL026C, strain drs2, stronger effect = lower value 0.99 | locus YAL030W, strain snc1, stronger effect = lower value 0.999 | locus YBL061C, strain skt5, stronger effect = lower value 0.984 | locus YBR009C, strain hhf1, stronger effect = lower value 0.953 | locus YBR021W, strain FUR4, stronger effect = lower value 1 | locus YBR023C, strain chs3, stronger effect = lower value 0.982 | locus YBR171W, strain sec66, stronger effect = lower value 1 | locus YBR229C, strain ROT2, stronger effect = lower value 1.02 | locus YBR231C, strain swc5, stronger effect = lower value 0.994 | locus YBR279W, strain paf1, stronger effect = lower value 0.987 | locus YCL011C, strain gbp2, stronger effect = lower value 0.989 | locus YCL016C, strain dcc1, stronger effect = lower value 0.987 | locus YCL029C, strain bik1, stronger effect = lower value 1.03 | locus YCL061C, strain MRC1, stronger effect = lower value 0.992 | locus YCL069W, strain vba3, stronger effect = lower value 0.993 | locus YCR088W, strain abp1, stronger effect = lower value 0.996 | locus YDL005C, strain med2, stronger effect = lower value 0.991 | locus YDL035C, strain GPR1, stronger effect = lower value 1.01 | locus YDL040C, strain nat1, stronger effect = lower value 0.975 | locus YDL074C, strain BRE1, stronger effect = lower value 1 | locus YDL101C, strain DUN1, stronger effect = lower value 1 | locus YDL134C, strain PPH21, stronger effect = lower value 1.01 | locus YDL185W, strain tfp1, stronger effect = lower value 1.03 | locus YDL192W, strain arf1, stronger effect = lower value 1.03 | locus YDR001C, strain nth1, stronger effect = lower value 0.992 | locus YDR069C, strain doa4, stronger effect = lower value 0.995 | locus YDR101C, strain arx1, stronger effect = lower value 1.01 | locus YDR137W, strain rgp1, stronger effect = lower value 1.02 | locus YDR150W, strain NUM1, stronger effect = lower value 0.999 | locus YDR159W, strain sac3, stronger effect = lower value 0.979 | locus YDR162C, strain NBP2, stronger effect = lower value 1.02 | locus YDR195W, strain ref2 1 | locus YDR297W, strain sur2, stronger effect = lower value 0.99 | locus YDR318W, strain mcm21, stronger effect = lower value 1.02 | locus YDR334W, strain swr1, stronger effect = lower value 0.996 | locus YDR335W, strain msn5, stronger effect = lower value 0.996 | locus YDR388W, stronger effect = lower value 1.03 | locus YDR502C, strain sam2, stronger effect = lower value 1.01 | locus YEL003W, strain gim4, stronger effect = lower value 1 | locus YEL037C, strain rad23, stronger effect = lower value 0.996 | locus YEL061C, strain CIN8 (second series), stronger effect = lower value 0.994 | locus YEL061C, strain CIN8, stronger effect = lower value 1 | locus YER015W, strain faa2, stronger effect = lower value 1 | locus YER016W, strain bim1, stronger effect = lower value 0.996 | locus YER110C, stronger effect = lower value 1.02 | locus YER111C, strain swi4, stronger effect = lower value 0.984 | locus YER155C, strain BEM2 (second series), stronger effect = lower value 0.912 | locus YER155C, strain BEM2, stronger effect = lower value 1 | locus YER167W, strain BCK2, stronger effect = lower value 1.01 | locus YFR010W, strain ubp6, stronger effect = lower value 0.999 | locus YGL078C, strain dbp3, stronger effect = lower value 1.01 | locus YGL086W, strain mad1, stronger effect = lower value 1.02 | locus YGL167C, strain pmr1, stronger effect = lower value 0.995 | locus YGL173C, strain kem1, stronger effect = lower value 0.991 | locus YGL227W, strain vid30, stronger effect = lower value 0.996 | locus YGL240W, strain doc1, stronger effect = lower value 0.97 | locus YGL248W, strain PDE1, stronger effect = lower value 1.01 | locus YGL253W, strain hxk2, stronger effect = lower value 0.991 | locus YGR078C, strain PAC10, stronger effect = lower value 0.998 | locus YGR135W, strain pre9, stronger effect = lower value 1.01 | locus YGR229C, strain SMI1, stronger effect = lower value 1 | locus YGR252W, strain gcn5, stronger effect = lower value 1.01 | locus YHR013C, strain ard1, stronger effect = lower value 0.897 | locus YHR027C, strain rpn1, stronger effect = lower value 0.997 | locus YHR030C, strain SLT2, stronger effect = lower value 1.01 and 1.03 | locus YHR079C, strain IRE1 (second series), stronger effect = lower value 1.02 | locus YHR079C, strain IRE1, stronger effect = lower value 1.04 | locus YHR094C, strain hxt1, stronger effect = lower value 1.02 | locus YHR129C, strain ARP1, stronger effect = lower value 1 | locus YHR142W, strain chs7, stronger effect = lower value 0.997 | locus YHR200W, strain rpn10, stronger effect = lower value 1.02 | locus YIL066C, strain RNR3, stronger effect = lower value 1.01 | locus YIL073C, strain SPO22, stronger effect = lower value 1.03 | locus YIL125W, strain kgd1, stronger effect = lower value 1.03 | locus YIR030C, strain dcg1, stronger effect = lower value 1.03 | locus YJL092W, strain hpr5, stronger effect = lower value 1 | locus YJL095W, strain BCK1 (second series), stronger effect = lower value 0.988 | locus YJL095W, strain BCK1, stronger effect = lower value 0.983 and 1.04 | locus YJL115W, strain asf1, stronger effect = lower value 0.994 | locus YJL129C, strain trk1, stronger effect = lower value 0.994 | locus YJL134W, strain LCB3, stronger effect = lower value 1 | locus YJL154C, strain vps35, stronger effect = lower value 0.987 | locus YJL164C, strain tpk1, stronger effect = lower value 0.992 | locus YJL166W, strain qcr8, stronger effect = lower value 0.997 | locus YJL168C, strain set2, stronger effect = lower value 1.02 | locus YJL187C, strain SWE1 (second series), stronger effect = lower value 1.01 | locus YJL187C, strain SWE1, stronger effect = lower value 0.998 | locus YJR043C, strain POL32, stronger effect = lower value 1.01 | locus YJR066W, strain TOR1, stronger effect = lower value 0.955
